Calls of active or inactive are those of the source. How the source made its calls: active means hit-call score of the fitted dose curve at least 0.9, where 1 is the maximum; inactive means score below 0.9.

This passage reports outcome and AC50 results from PubChem BioAssay (EPA / NIEHS).

Read-out in this assay: Interleukin 6 (IL6), IL6 (gene 3569)
Nature of the assay: LTEA_HepaRG_IL6: Life Technologies and Expression Analysis (LTEA) Assay for Interleukin 6 (IL6) using HepaRG (AID 2283509). The note with it: mRNA level, 48 h; actives raise or lower the signal. On the procedure: LTEA_HepaRG is a cell based, multiplexed-readout assay that uses HepaRG, a human liver cell line, with measurements taken at 48 hours after chemical dosing on a 96-well plate.LTEA_HepaRG_IL6 is one of 102 assay component(s) measured in the LTEA HepaRG cell culture assay. It is a marker of Inflammation.Data from the assay component LTEA_HepaRG_IL6 was analyzed into 1 endpoint. This assay endpoint, LTEA_HepaRG_IL6, was analyzed with bidirectional fitting relative to DMSO as the negative control and baseline of activity. Using a type of inducible reporter, measures of mRNA induction for gain or loss-of-signal activity can be used to understand regulation of transcription factor activity. To generalize the intended target to other relatable targets, this assay endpoint is annotated to the cytokine intended target family, where the subfamily is interleukins.
A total of 1060 chemcials from the ToxCast library were tested in eight-point concentration-response experiments. Cell culture and cytotoxicity assays were conducted at Thermo Fisher Scientific's Custom Services facility (Madison, WI). A single lot of human HepaRG cells (Thermo Fisher Scientific, Frederick, MD) was used for the cell culture experiments. 96-well format collagen type I coated plates of human HepaRG cells were prepared using established methods. Briefly, cryopreserved HepaRG cells were thawed, plated at a density of approximately 100,000 cells/well in HepaRG Thaw, Plate, and General Purpose media (HPRG770, Thermo Fisher Scientific), and incubated for 48 hours. 0.5% DMSO was selected as vehicle control to balance the requisite need of DMSO in HepaRG cultures to maintain differentiation (for example, baseline metabolism, proportions of hepatocytes vs. cholangiocytes), while enabling further hepatic receptor pathway activation (for example, PXR and CAR) in response to chemical exposure. 48 hours after plating, the culture medium was replaced with HepaRG Serum-Free Incudtion Media. Cells were exposed to each test chemical in duplicate and maintained in CO2 incubators for another 48 hours. Chemical plates were thawed to room temperature and 200x concentrations of treatment groups were prepared. 8-point conentration-reponse curves were made with the highest exposure at 100 uM, followed by half-log dilutions, all in 0.5% DMSO. Each test plate contained variouse controls, induction positive controls (1mM phenobarbital), cytotoxicity positive controls ([…] aflatoxin B1), vehicle controls (0.5% DMSO), and total lysis controls (0.5% DMSO). Cell morphology images were taken using an Essen IncuCyte FLR automated microscope, with six 96-well plates imaged in about 24 minutes. Images were captured and exported and JPEG files. Spent culture media was transfered to black-well plates for the LDH assay, and remaining media was sorted at -80 C for later use. Cells were treated with RLT buffer and frozen until shipped for gene expression analysis. Total RNA was isolated from the cell suspension in 75 uL of Buffer RLT (Qiagen, Germantown, MD 20874) by Quintiles/Expression Analysis (Durham, NC) using a custom isolation procedure. Total RNA from each plate well was transferred to a preamplification plate. Fluidigm's 96.96 Dynamic ArrayTM (Fluidigm, Amsterdam, the Netherlands) technology was used for gene expression analyses by quantitative reverse transcription polymerase chain reaction (qRT-PCR, performed by Quintiles/Expression Analysis, Durham, NC)89. Standard TaqManTM Assays (Applied Biosystems/ThermoFisher Scientific, Foster City, CA) were used to assess the expression of 93 genes selected based on their selectivity and sensitivity to important hepatic receptors known to be modulated by environmental chemicals; importance in human hepatocyte functionality; and hepatotoxicity. […]
Turning to `NC(=O)N(O)[C@@H]1COc2cc(OCc3ccccc3)ccc21`, the call was inactive.
As for `CC(C)c1nnc2ccc(-c3ocnc3-c3cc(F)ccc3F)cn12`, the compound was called inactive.
On the same count and under the same terms, the same measure for `COS(C)(=O)=O`: “inactive”; for `CC1(C)C(=O)N(Cl)C(=O)N1Cl`: “inactive”; for `OCC(CO)(CO)CO`: “inactive”.
Take `CCOC(N)=O`: the compound was called inactive.
Consider `O=C(O)c1cccc(C(=O)O)c1`, for which the compound was classed as inactive.
On to `CCc1cccc(CC)c1N`, for which the compound was called inactive.
`OCCNCCO`: the compound was classed as inactive.
With `CCCC(CCC)C(=O)O`, the result was inactive.
On to `CCCCCCCC1CCC(=O)O1` (stereo not given), for which the outcome was inactive.
As for `c1ccc2c(c1)-c1cccc3c1c-2cc1ccccc13`, the compound was classed as inactive.
With `CCCCCCOC(=O)CC(CC(=O)OCCCCCC)(OC(=O)CCC)C(=O)OCCCCCC`, the outcome was inactive.
As for `CCCCCCCCCCCCCCO`, the call was inactive.
With `CCCCN1C(=O)[C@@H]([C@H](O)C2CCCCC2)NC(=O)C12CCN(Cc1ccc(Oc3ccc(C(=O)O)cc3)cc1)CC2`, the concentration at half-maximal activity (AC50) (as a rule, the concentration at which the activity in the assay is half-maximal) was 2.99 µM (active).
As to `O=C1CN(N=Cc2ccc([N+](=O)[O-])o2)C(=O)N1`, the outcome was inactive.
Same read-out and setting: to `Cn1c(=O)c2[nH]cnc2n(C)c1=O` belongs “inactive”; to `OCCOCCOCCO`, “inactive”.
As for `CCCc1ccccc1`, the call was inactive.
Consider `CNC(C)=O`, for which the compound was classed as inactive.
For the compound `OC[C@H]1O[C@@](CO)(O[C@H]2O[C@H](CO)[C@@H](O)[C@H](O)[C@H]2O)[C@@H](O)[C@@H]1O`, the compound was called inactive.
For the compound `NC(N)=O`, the compound was classed as inactive.
In the case of `O=C(O)[C@H](O)[C@@H](O)C(=O)O`, the compound was called inactive.
Regarding `NC(=O)NN=Cc1ccc([N+](=O)[O-])o1`, the compound was called inactive.
Consider `NC(=O)N1c2ccccc2C=Cc2ccccc21`, for which the result was inactive.
As for `C=CCc1cc(S(=O)(=O)c2ccc(O)c(CC=C)c2)ccc1O`, the AC50 was 93.2 µM (active).
Take `CCCCCCCCN(C)C`: the call was inactive.
On to `CCCOc1ccc(S(=O)(=O)N2CCN(CC)CC2)cc1-c1nc2c(CC)n(Cc3ccccn3)nc2c(=O)[nH]1`, for which the outcome was inactive.
On the same count and under the same terms, to `C=CN1CCCC1=O` belongs “inactive”; to `CC[C@H](C)C(=O)O[C@H]1C[C@H](O)C=C2C=C[C@H](C)[C@H](CC[C@@H](O)C[C@@H](O)CC(=O)O)[C@H]21`, “inactive”; to `Cn1cc[nH]c1=S`, “inactive”.
Take `OC(CCl)CCl`: the result was inactive.
Still for that read-out and setting: the same measure for `CCCCCOC(C)=O`: “inactive”.
Consider `CCOc1ccc2[nH]cc(C(=O)NCc3ccccc3)c(=O)c2n1`, for which the result was inactive.
For `CC(C)CCCCCCOC(=O)C1CCCCC1C(=O)OCCCCCCC(C)C` (stereo not given), the result was inactive.
As to `NNC(=O)c1ccncc1`, the call was inactive.
On the same count and under the same terms, the same measure for `Cc1ncc([C@@H](CCCCCCc2ccc3c(n2)NCCC3)CC(=O)O)cn1`: “inactive”; for `O=C(NO)C1(NS(=O)(=O)c2ccc(Oc3ccc(F)cc3)cc2)CCOCC1`: “inactive”; for `CCCCCCCCCC`: “inactive”.
Still for that read-out and setting: to `CCCCCCCC/C=C\CCCCCCCC(=O)OC[C@@H](O)[C@H]1OC[C@H](O)[C@H]1O` belongs “inactive”.
